Measured values published in PubChem BioAssay AID697 (Columbia University Molecular Screening Center, 2007).
The campaign covered roughly 96,000 compounds. About 100 (0.1%) were called active. What follows is part of a selection rich in actives, with near analogues and random picks from the rest. Unmarked numbers belong to inactive results.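 The calls were made as follows: active = activation at 2 µM above a set limit, the mean plus 5 SD (cut at about 37% in these data); inactive = the rest.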

Target: Tyrosine-protein phosphatase non-receptor type 22 (Homo sapiens) (UniProt Q9Y2R2)
Sequence (Q9Y2R2 whole entry, looked up): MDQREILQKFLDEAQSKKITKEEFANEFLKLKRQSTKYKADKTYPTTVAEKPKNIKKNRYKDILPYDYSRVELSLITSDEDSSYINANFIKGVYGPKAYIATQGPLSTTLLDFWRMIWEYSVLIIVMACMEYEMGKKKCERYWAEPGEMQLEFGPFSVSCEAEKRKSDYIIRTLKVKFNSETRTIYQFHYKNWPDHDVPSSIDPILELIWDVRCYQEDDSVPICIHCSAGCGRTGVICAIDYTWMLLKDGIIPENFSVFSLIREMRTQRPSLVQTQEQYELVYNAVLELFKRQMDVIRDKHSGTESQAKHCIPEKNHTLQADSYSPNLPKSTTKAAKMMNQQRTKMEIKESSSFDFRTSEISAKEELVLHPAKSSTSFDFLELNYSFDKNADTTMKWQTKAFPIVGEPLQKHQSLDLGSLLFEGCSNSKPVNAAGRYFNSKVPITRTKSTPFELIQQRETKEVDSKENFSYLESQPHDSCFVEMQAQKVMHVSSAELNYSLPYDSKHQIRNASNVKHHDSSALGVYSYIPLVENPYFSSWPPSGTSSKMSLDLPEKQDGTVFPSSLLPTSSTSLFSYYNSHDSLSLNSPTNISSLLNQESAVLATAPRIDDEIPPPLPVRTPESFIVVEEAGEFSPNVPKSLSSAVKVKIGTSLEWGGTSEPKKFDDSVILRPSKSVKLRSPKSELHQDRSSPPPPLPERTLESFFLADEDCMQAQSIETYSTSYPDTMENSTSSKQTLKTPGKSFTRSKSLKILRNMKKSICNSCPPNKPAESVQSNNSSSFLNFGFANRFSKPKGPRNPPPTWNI
Assay: enhancers of human PTPN22 catalytic activity – biochemical, DiFMUP fluorescence, 2 µM, primary screen (AID 697)
Settings: recombinant LYP, at 2 µM, stronger effect = higher value, 0 = plate median, 100 = signal doubled

| Structure (SMILES) | activation [%] |
| --- | --- |
| O=C(NN1C(=O)C2C3C=CC(C4CC34)C2C1=O)c1ccc(Cl)cc1 (stereo not drawn) | 3.3 |
| O=C(Cc1c(O)c2ccccc2[nH]c1=O)NCc1ccccc1 | 3.6 |
| Cc1ccc(C(=O)Nc2ccccc2C(=O)NC2CCCCC2)cc1S(=O)(=O)N1CCOCC1 | -0.7 |
| COCCn1c(=S)[nH]c2cc(C(=O)NCCc3ccc(OC)c(OC)c3)ccc2c1=O | -10.7 |
| CN(C)c1ccc(/C=C2\NC(=S)N(Cc3ccccc3)C2=O)cc1 | -19.7 |
| CC1=CC(=O)C=CC1(C)C(Cl)(Cl)Cl (stereo not drawn) | 3.7 |
| O=C(Cc1ccc2c(c1)CCCC2)Nc1ccccc1Cl | 5.5 |
| CN(C(=O)CC(NC(=O)c1ccccc1)(c1ccccc1)c1ccccc1)c1ccccc1 | -4.3 |
| Cc1ccc(-c2nn(-c3ccccc3)cc2/C=N/NC(=O)c2ccc3c(c2)OCO3)cc1 | -4.4 |
| Cc1c(Nc2cc(N3CCCC(C)C3)c3nonc3c2[N+](=O)[O-])c(=O)n(-c2ccccc2)n1C (stereo not drawn) | 3.1 |
| CC(C)NC(=O)c1ccccc1S(=O)c1ccccc1C#N (stereo not drawn) | 4 |
| O=C(CCCn1c(SCC(=O)c2ccccc2)nc2ccccc2c1=O)NCC1CCCO1 (stereo not drawn) | -4.2 |
| CCc1ccc(C(=O)CSc2nnc(C)c(=O)[nH]2)cc1 | -2.7 |
| CCCCNC(=O)c1onc(CSc2cccc(OC)c2)c1C(=O)O | 4.5 |
| COc1ccc(OC(C)C(=O)Nc2cccnc2)cc1 (stereo not drawn) | 6.9 |
| O=C(COC(=O)c1ccccc1SCC(=O)NC1CCCCC1)NC1CCCCC1 | -5.6 |
| CCN(CC)CCNC(=O)CCCCCn1c(=O)[nH]c2cc(C(=O)OC)ccc2c1=O | 6.8 |
| CCCCCc1ccc(-c2ccc(C(=O)O)cc2)nc1 | -8.9 |
| COc1cc(C(=S)N2CCOCC2)cc(OC)c1OC(=O)c1cc([N+](=O)[O-])c(C)c([N+](=O)[O-])c1 | 7 |
| CC(C)C(=O)Nc1nnc(Sc2ccc(N(C)C)cc2)s1 | -2.7 |
| CCN(CC)CCn1c2ccc(Cl)cc2c2nc(C)sc21 | -0.1 |
| C=CCn1c(SCCOc2ccc(OC)cc2)nnc1C(NC(=O)c1ccc(OC)cc1)C(C)C (stereo not drawn) | -4.5 |
| COc1ccc(N2CCN(C(=O)CNC(=O)c3ccc(C(C)(C)C)cc3)CC2)cc1 | -8.3 |
| COc1ccc(CCN(C(=O)COc2ccccc2)c2nc(-c3ccccc3)cs2)cc1OC | -13.3 |
| COc1ccc2c(c1)cc1n2CCN=C1NN | 0.1 |
| O=C(CCN1C(=O)c2ccccc2C1=O)Nc1cccc(F)c1 | 7.2 |
| COc1ccc(NC(=O)C2C3C=CC(C3)C2C(=O)NCc2ccccn2)c(OC)c1 (stereo not drawn) | -5 |

| Structure (SMILES) | activation [%] |
| --- | --- |
| CCN(CC)C(=O)CC1(c2ccccc2OC)CCOC(C(C)C)C1 (stereo not drawn) | 4.3 |
| O=C(O)C1CC=CCC1C(=O)Nc1ccccc1C(=O)N1CCN(c2ccccc2)CC1 (stereo not drawn) | -3.2 |
| COC(=O)C1(O)CC(C(C)C)=NN1C(=O)c1ccc(Cl)cc1 (stereo not drawn) | -5.9 |
| Cc1ccccc1-n1c(C)cc(/C=C2\NC(=O)NC2=O)c1C | 12.1 |
| CC(C)C(=O)NC(NC(=S)NC1CCS(=O)(=O)C1)C(Cl)(Cl)Cl (stereo not drawn) | -11.6 |
| COC(=O)C(C)Oc1ccc2c(-c3cccc([N+](=O)[O-])c3)cc(=O)oc2c1 (stereo not drawn) | 0.1 |
| Cc1noc(NS(=O)(=O)c2ccc(N/C=C/C(=O)c3ccccc3)cc2)c1C | 1.5 |
| Cc1ccc(-c2nc3ccccc3[nH]2)cc1NC(=O)c1sc2ccccc2c1Cl | -22.6 |
| COc1cc(/C=C(\C#N)c2nc3c(s2)CC(C)CC3)ccc1O (stereo not drawn) | -3.9 |
| CCOC(=O)C1=C(c2ccccc2)N=C2SCC(=O)N2C1c1ccc(O)c(OC)c1 (stereo not drawn) | 6.1 |
| O=C(NC1CC1)c1ccc2c(c1)NC(=O)c1ccccc1S2 | 3.4 |
| O=C(NC1CCC(O)CC1)c1ccc(S(=O)(=O)NCc2ccco2)cc1 (stereo not drawn) | 8.1 |
| COc1cccc(CNCCc2c[nH]c3ccccc23)c1OCc1ccccc1F | 10.4 |
| O=C(CCNS(=O)(=O)c1ccccc1C(F)(F)F)NCc1ccc2c(c1)OCO2 | 13.9 |
| CC(C)CC(=O)N1CCC(O)(CS(=O)(=O)Cc2ccccc2)CC1 | -3.4 |
| CC(=O)C1=C(C)NC(C)=C(C(C)=O)C1c1cn(-c2ccccc2)nc1-c1cccs1 | -3.9 |
| COCCCNC(=O)C1CC(=O)N(CCc2ccccc2)C1 (stereo not drawn) | 3.1 |
| Cc1ccc2[nH]c3c(=O)n(Cc4ccccn4)cnc3c2c1 | -0.9 |
| CC(C)c1cc(C(=O)O)n[nH]1 | 1.7 |
| CN(C)C(CNC(=O)CCCOc1ccccc1)c1ccco1 (stereo not drawn) | -1 |
| Cc1cc(C)cc(N(CC(=O)N2CC=C(c3ccccc3)CC2)S(=O)(=O)c2c(C)noc2C)c1 | -2.1 |
| O=C(Nc1cc2ccccc2oc1=O)C1CCCCC1 | -7.9 |
| O=C(Oc1ccccc1C(=S)N1CCCCC1)c1cc([N+](=O)[O-])cc([N+](=O)[O-])c1 | -4.4 |
| C=CCNC(=O)c1cc2nc(C3CC3)cc(C(F)F)n2n1 | -5.5 |
| Cc1ccc(NC(=O)CN2CCc3ccccc3C2)cc1 | -4.9 |
| COc1cccc(N(CC(=O)NCCSc2ccccn2)S(C)(=O)=O)c1 | -4.5 |
